Results published in PubChem BioAssay (NCATS).
Results filed as inconclusive are left out. The source made the active and inactive calls. Unless noted, calls come from the whole dose curve; as a rule, active = well fitted curve in the direction sought with a large enough effect; inconclusive = small, poorly fitted or top-dose-only effect, or another doubt; inactive = no such curve, though single readings can be large; an effect the other way counts as inactive or inconclusive.

How the values were obtained:
UISO = assay: qHTS assay to identify novel small-molecules to repurpose for Merkel cell carcinoma treatment (AID 1296009); conditions: MCC and control cell lines, CellTiter-Glo viability, 72 h; series mostly up to 46 µM; note: % is set by controls: 0 for no effect and ±100 for the full control effect; nearly all actives have a fitted effect of over 60% in size
How it was run: (§1)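 qHTS format: cells treated with library compounds in DMSO across 8 (NPC) or 11 (MIPE) concentrations. Readout after 72 hr at 37 degree celsius was CellTiter-Glo luminescence.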

WaGa = assay: as above; conditions: MCC and control cell lines, CellTiter-Glo viability, 72 h; series mostly up to 46 µM
How it was run: as §1

C33A = assay: Primary qHTS to identify gynecologic anti-cancer compounds using libraries of approved drugs and bioactive compounds (AID 1345084); conditions: Gynecologic cancer cell panel viability, ATPlite luminescence, 48 h; series mostly up to 57.5 µM; note: % is set by controls: 0 for no effect and ±100 for the full control effect; nearly all actives have a fitted effect of over 55% in size
How it was run: (§2)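 48 h compound exposure at 37 C, 5% CO2; five-point qHTS. ATPlite luminescence readout of cell ATP.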

CAOV3 = assay: as above; conditions: Gynecologic cancer cell panel viability, ATPlite luminescence, 48 h; series mostly up to 57.5 µM
How it was run: as §2

CASKI = assay: as above; conditions: Gynecologic cancer cell panel viability, ATPlite luminescence, 48 h; series mostly up to 57.5 µM
How it was run: as §2

Es-2 = assay: as above; conditions: Gynecologic cancer cell panel viability, ATPlite luminescence, 48 h; series mostly up to 57.5 µM
How it was run: as §2

HeLa = assay: as above; conditions: Gynecologic cancer cell panel viability, ATPlite luminescence, 48 h; series mostly up to 57.5 µM
How it was run: as §2

Hek293T = assay: as above; conditions: Gynecologic cancer cell panel viability, ATPlite luminescence, 48 h, control line for the selectivity index; series mostly up to 57.5 µM
How it was run: as §2

JEG-3 = assay: as above; conditions: Gynecologic cancer cell panel viability, ATPlite luminescence, 48 h; series mostly up to 57.5 µM
How it was run: as §2

OV90 = assay: as above; conditions: Gynecologic cancer cell panel viability, ATPlite luminescence, 48 h; series mostly up to 57.5 µM
How it was run: as §2

PA-1 = assay: as above; conditions: Gynecologic cancer cell panel viability, ATPlite luminescence, 48 h; series mostly up to 57.5 µM
How it was run: as §2

SKOV3 = assay: as above; conditions: Gynecologic cancer cell panel viability, ATPlite luminescence, 48 h; series mostly up to 57.5 µM
How it was run: as §2

Tov-21-G = assay: as above; conditions: Gynecologic cancer cell panel viability, ATPlite luminescence, 48 h; series mostly up to 57.5 µM
How it was run: as §2

Tov112D = assay: as above; conditions: Gynecologic cancer cell panel viability, ATPlite luminescence, 48 h; series mostly up to 57.5 µM
How it was run: as §2

[1] = Drug repurposing screens with cells derived from glioblastoma tumor samples (AID 1345199); conditions: GBM patient neurospheres viability, ATP luminescence, 48 h; note: % is set by controls: 0 for no effect and ±100 for the full control effect; nearly all actives have a fitted effect of over 40% in size
How it was run: (§3)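 Four patient lines of CD133+ GBM neurospheres were screened at several concentrations; hits were retested in those lines plus three slower-growing GBM lines, using 48-hour treatment and ATP-based viability.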

astro = assay: as above; conditions: viability, ATP luminescence, 48 h; series mostly up to 45.9 µM
How it was run: as §3

[2] = target: Nuclear receptor subfamily 1 group I member 2 (Rattus norvegicus) (UniProt Q9R1A7); assay: qHTS assay for small molecule activators of the rat pregnane X receptor (rPXR) signaling pathway (AID 651751; call rule not given here; note: 0% is about no effect); conditions: rPXR reporter cells, luciferase (One-Glo), 24 h
[3] = qHTS assay for small molecule activators of the human pregnane X receptor (PXR) signaling pathway (AID 720659; call rule not given here; note: 0% is about no effect)
[4] = at 45.9 µM (top of the series), tumour line B
[5] = at 45.9 µM (top of the series), tumour line D
[6] = at 46.1 µM (top of the series), tumour line C
[7] = at 20 µM (top of the series), tumour line C
[8] = at 21.2 µM (top of the series), tumour line B
[9] = at 21.2 µM (top of the series), tumour line D
[10] = at 46 µM (top of the series), tumour line A
[11] = at 21.3 µM (top of the series), tumour line A

Sequence of Nuclear receptor subfamily 1 group I member 2 (Rattus norvegicus) (Q9R1A7 whole entry, looked up): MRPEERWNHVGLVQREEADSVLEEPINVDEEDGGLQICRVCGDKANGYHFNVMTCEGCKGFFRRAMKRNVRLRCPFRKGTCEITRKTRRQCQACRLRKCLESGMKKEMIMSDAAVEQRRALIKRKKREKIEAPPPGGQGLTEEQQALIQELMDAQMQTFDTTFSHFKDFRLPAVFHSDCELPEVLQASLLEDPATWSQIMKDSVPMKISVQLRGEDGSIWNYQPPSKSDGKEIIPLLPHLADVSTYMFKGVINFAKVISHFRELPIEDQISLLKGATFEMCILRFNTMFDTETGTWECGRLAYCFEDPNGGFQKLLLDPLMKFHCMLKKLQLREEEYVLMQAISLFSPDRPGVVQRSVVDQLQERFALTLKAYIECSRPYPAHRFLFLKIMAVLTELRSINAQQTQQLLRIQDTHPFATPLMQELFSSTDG

O[C@@H]1CO[C@H]2[C@@H]1OC[C@@H]2O
inactive: outcome (UISO) | outcome (WaGa) | outcome (C33A) | outcome (CAOV3) | outcome (CASKI) | outcome (Es-2) | outcome (HeLa) | outcome (Hek293T) | outcome (JEG-3) | Potency (OV90) | outcome (PA-1) | outcome (SKOV3) | outcome (Tov-21-G) | outcome (Tov112D) | activity, negative = cell killing [1, 4] -8.03% | activity, negative = cell killing [1, 5] 1.68% | activity, negative = cell killing [1, 6] -10.9% | outcome (astro)

NCc1ccc(S(N)(=O)=O)cc1
inactive: outcome (UISO) | outcome (WaGa) | outcome (C33A) | outcome (CAOV3) | outcome (CASKI) | outcome (Es-2) | outcome (HeLa) | outcome (Hek293T) | outcome (JEG-3) | Potency (OV90) | outcome (PA-1) | outcome (SKOV3) | outcome (Tov-21-G) | outcome (Tov112D) | activity, negative = cell killing [1, 7] 8.51% | activity, negative = cell killing [1, 8] -1.96% | activity, negative = cell killing [1, 9] -7.46% | outcome (astro)

O=C(Cn1ccnc1[N+](=O)[O-])NCc1ccccc1
inactive: outcome (UISO) | outcome (WaGa) | outcome (C33A) | outcome (CAOV3) | outcome (CASKI) | outcome (Es-2) | outcome (HeLa) | outcome (Hek293T) | outcome (JEG-3) | Potency (OV90) | outcome (PA-1) | outcome (SKOV3) | outcome (Tov-21-G) | outcome (Tov112D) | activity, negative = cell killing [1, 4] 4.79% | activity, negative = cell killing [1, 5] 3.98% | activity, negative = cell killing [1, 10] -20.7% | activity, negative = cell killing [1, 6] -17.9% | outcome (astro)

O=c1[nH]cnc2nc[nH]c12
inactive: outcome (UISO) | outcome (WaGa) | outcome (C33A) | outcome (CAOV3) | outcome (CASKI) | outcome (Es-2) | outcome (HeLa) | outcome (Hek293T) | outcome (JEG-3) | Potency (OV90) | outcome (PA-1) | outcome (SKOV3) | outcome (Tov-21-G) | outcome (Tov112D) | activity, negative = cell killing [1, 4] -0.606% | activity, negative = cell killing [1, 5] 15.6% | activity, negative = cell killing [1, 10] -28.5% | activity, negative = cell killing [1, 6] -12.9% | outcome (astro)

Nc1ccncc1N
inactive: outcome (UISO) | outcome (WaGa) | outcome (C33A) | outcome (CAOV3) | outcome (CASKI) | outcome (Es-2) | outcome (HeLa) | outcome (Hek293T) | outcome (JEG-3) | Potency (OV90) | outcome (PA-1) | outcome (SKOV3) | outcome (Tov-21-G) | outcome (Tov112D) | activity, negative = cell killing [1, 4] -7.35% | activity, negative = cell killing [1, 5] -6.96% | activity, negative = cell killing [1, 10] -18.3% | activity, negative = cell killing [1, 6] -14.3% | outcome (astro)

CCOC(=O)c1cccnc1
inactive: outcome (UISO) | outcome (WaGa) | outcome (C33A) | outcome (CAOV3) | outcome (CASKI) | outcome (Es-2) | outcome (HeLa) | outcome (Hek293T) | outcome (JEG-3) | Potency (OV90) | outcome (PA-1) | outcome (SKOV3) | outcome (Tov-21-G) | outcome (Tov112D) | activity, negative = cell killing [1, 4] -7.07% | activity, negative = cell killing [1, 5] -8.05% | activity, negative = cell killing [1, 10] -24.1% | activity, negative = cell killing [1, 6] 22.3% | outcome (astro)

C[N+]1(C)CCCC(OC(=O)C(O)(c2ccccc2)c2ccccc2)C1 (stereo not given)
inactive: outcome (UISO) | outcome (WaGa) | outcome (C33A) | outcome (CAOV3) | outcome (CASKI) | outcome (Es-2) | outcome (HeLa) | outcome (Hek293T) | outcome (JEG-3) | Potency (OV90) | outcome (PA-1) | outcome (SKOV3) | outcome (Tov-21-G) | outcome (Tov112D) | activity, negative = cell killing [1, 7] -3.92% | activity, negative = cell killing [1, 8] -7.65% | activity, negative = cell killing [1, 9] 4.26% | activity, negative = cell killing [1, 11] -24.7% | outcome (astro)

CCOc1ccc(C(=O)OCCN(CC)CC)cc1
inactive: outcome (UISO) | outcome (WaGa) | outcome (C33A) | outcome (CAOV3) | outcome (CASKI) | outcome (Es-2) | outcome (HeLa) | outcome (Hek293T) | outcome (JEG-3) | Potency (OV90) | outcome (PA-1) | outcome (SKOV3) | outcome (Tov-21-G) | outcome (Tov112D) | activity, negative = cell killing [1, 4] -7.64% | activity, negative = cell killing [1, 5] -13.5% | activity, negative = cell killing [1, 10] -29% | activity, negative = cell killing [1, 6] -17.9% | outcome (astro)

O=C(O)CCCc1ccccc1
inactive: outcome (UISO) | outcome (WaGa) | outcome (C33A) | outcome (CAOV3) | outcome (CASKI) | outcome (Es-2) | outcome (HeLa) | outcome (Hek293T) | outcome (JEG-3) | Potency (OV90) | outcome (PA-1) | outcome (SKOV3) | outcome (Tov-21-G) | outcome (Tov112D) | activity, negative = cell killing [1, 4] -2.94% | activity, negative = cell killing [1, 5] -2.78% | activity, negative = cell killing [1, 6] -9.45% | outcome (astro)

CCS(=O)(=O)CCn1c([N+](=O)[O-])cnc1C
inactive: outcome (UISO) | outcome (WaGa) | outcome (C33A) | outcome (CAOV3) | outcome (Es-2) | outcome (HeLa) | outcome (Hek293T) | outcome (JEG-3) | Potency (OV90) | outcome (PA-1) | outcome (SKOV3) | outcome (Tov-21-G) | outcome (Tov112D) | activity, negative = cell killing [1, 7] -12.4% | activity, negative = cell killing [1, 8] -11.3% | activity, negative = cell killing [1, 9] 3.43% | activity, negative = cell killing [1, 11] -20.5% | outcome (astro)

NS(=O)(=O)c1cc(-c2nn[nH]n2)c(NCc2cccs2)cc1Cl
inactive: outcome (UISO) | outcome (WaGa) | outcome (C33A) | outcome (CAOV3) | outcome (CASKI) | outcome (Es-2) | outcome (HeLa) | outcome (Hek293T) | outcome (JEG-3) | outcome (PA-1) | outcome (Tov-21-G) | outcome (Tov112D) | activity, negative = cell killing [1, 4] 0.416% | activity, negative = cell killing [1, 5] -1.64% | activity, negative = cell killing [1, 6] -29.2% | outcome (astro)

Cc1cc(O)cc(C)c1Cl
inactive: outcome (UISO) | outcome (WaGa) | outcome (C33A) | outcome (CAOV3) | outcome (CASKI) | outcome (Es-2) | outcome (HeLa) | outcome (Hek293T) | outcome (JEG-3) | outcome (PA-1) | outcome (SKOV3) | outcome (Tov-21-G) | outcome (Tov112D) | activity, negative = cell killing [1, 4] 0.561% | activity, negative = cell killing [1, 5] -6% | activity, negative = cell killing [1, 10] -20% | activity, negative = cell killing [1, 6] 6.74% | outcome (astro) | max response [2] 1.15% | outcome [3]

COc1ccc(NS(=O)(=O)c2ccc(N)cc2)nn1
inactive: outcome (UISO) | outcome (WaGa) | outcome (C33A) | outcome (CAOV3) | outcome (CASKI) | outcome (Es-2) | outcome (HeLa) | outcome (Hek293T) | outcome (JEG-3) | outcome (PA-1) | outcome (SKOV3) | outcome (Tov-21-G) | outcome (Tov112D) | activity, negative = cell killing [1, 7] -22.2% | activity, negative = cell killing [1, 8] -14.9% | activity, negative = cell killing [1, 9] -7.76% | activity, negative = cell killing [1, 11] -20.5% | outcome (astro)
